Data published in PubChem BioAssay (NCI).
The panel holds about 83,000 compounds, 20% with a hit somewhere; the sample as a whole holds those more often.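 Testing used 96-well plates and a 48-hour single-concentration exposure. Example: -40 means 40% of the starting cells died.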 Unmarked numbers belong to inactive results. Calls of active or inactive are those of the source. Rule for the calls: active = growth percent below 10; inactive = the rest.

What was measured:
Experiment in all cases: NCI-60 one-dose screen, 48 h (100 = growth as untreated, 0 = no growth, -100 = all killed)
Conditions in all cases: 10 µM unless noted
HCT-15 colon = test system: HCT-15 colon
HT29 colon = test system: HT29 colon
SNB-75 CNS = test system: SNB-75 CNS
SNB-19 CNS = test system: SNB-19 CNS
U251 CNS = test system: U251 CNS
PC-3 prostate = test system: PC-3 prostate
SK-MEL-5 melanoma = test system: SK-MEL-5 melanoma
UACC-62 melanoma = test system: UACC-62 melanoma
LOX IMVI melanoma = test system: LOX IMVI melanoma
SK-MEL-28 melanoma = test system: SK-MEL-28 melanoma
EKVX NSCLC = test system: EKVX NSCLC
SN12C renal = test system: SN12C renal
UO-31 renal = test system: UO-31 renal
TK-10 renal = test system: TK-10 renal
ACHN renal = test system: ACHN renal
CAKI-1 renal = test system: CAKI-1 renal
CCRF-CEM leukemia = test system: CCRF-CEM leukemia
MOLT-4 leukemia = test system: MOLT-4 leukemia
A498 renal = test system: A498 renal

SMILES | growth (HCT-15 colon) | growth (HT29 colon) | growth (SNB-75 CNS) | growth (SNB-19 CNS) [%] | growth (U251 CNS) [%] | growth (PC-3 prostate) [%] | growth (SK-MEL-5 melanoma) | growth (UACC-62 melanoma) | growth (LOX IMVI melanoma) | growth (SK-MEL-28 melanoma) | growth (EKVX NSCLC) [%] | growth (SN12C renal) [%] | growth (UO-31 renal) [%] | growth (TK-10 renal) [%] | growth (ACHN renal) [%] | growth (CAKI-1 renal) [%] | growth (CCRF-CEM leukemia) | growth (MOLT-4 leukemia) | growth (A498 renal)
CCc1cccc2c3c(sc12)C(c1ccc(Cl)cc1)C(C#N)=C(/N=C/c1ccc(Cl)cc1)O3 (stereo unspecified) | 25% | 7.88% (active) | -13.9% (active) | 20.1 | 20.5 | 16.5 | 14.5% | 10.7% | 26.5% | 56.7% | 45.8 | 33.9 | 39.9 | 56.4 | 41.7 | 37.5 | 13% | 30.2% | 
Cc1ccc(CSc2nc(-c3ccc(Cl)cc3)c(C#N)c(N3CCOCC3)n2)cc1 | 95.9% | 91.2% | 108% | 95.4 | 96.7 | 80.3 | 96.5% | 73.1% | 96.6% | 93.8% | 95.1 | 98.1 | 86.1 | 105 | 98.9 | 76.4 | 1.17% (active) | 85% | 
COc1ccc(COc2ccc(/C=C3\C(=O)Nc4ccccc43)cc2OC)cc1 | 105% | 108% | 97.4% | 97.3 | 109 | 95.8 | 108% | 96.7% | 96.6% | 107% | 99.8 | 99.6 | 80.4 | 113 | 92.4 |  | 104% | 102% | 110%
CC/C(=C/c1c(O)cccc1OC)c1ccc2c(OC)cccc2[o+]1 | 92.2% | 110% | 98.8% | 99.4 | 99.5 | 95.3 | 104% | 90.6% | 95% | 97.3% | 97.9 | 96.9 | 93.5 | 121 | 99.2 |  | 102% | 104% | 102%
O=C(NNc1nc2cc(F)ccc2n2c(CN3CC4CNCC4C3)ccc12)c1cnccn1 (stereo unspecified) | 18.1% | 29.2% | 54.3% | 33.5 | 27.2 | 27.2 | 11.2% | 1.75% (active) | 7.74% (active) | 31.5% | 25.9 | 27.5 | 19.7 | 22.4 | 17.4 |  | 12.1% | 5.6% (active) | 36.9%
C[C@@H]1C[C@H]2C(=O)O[C@@H](C)C(NC(=O)[C@H](Cc3cc(F)cc(F)c3)NC(=O)Nc3ccc(C4CC4)cc3F)C(=O)N3CCC[C@H]3C(=O)N3CCCC[C@H]3C(=O)N[C@@H](CO)C(=O)N2C1 (stereo partly specified) | 14.1% | 25.4% | 31.5% | 27.9 | 29.8 | 11.5 | -15.9% (active) | 21.3% | 30.4% | 41.1% | 30.2 | 18.7 | 25.8 | 52.6 | 28.6 | 18.6 | 31.2% | 39.7% | 
O=C1Nc2ccccc2/C1=C/c1ccc(CO)n1-c1ccc(Cl)cc1 | 24% | 26.7% | 32.8% | 66.1 | 56.4 | 53.5 | 51.9% | 33.9% | 43.5% | 57.7% | 63.6 | 65.2 | 59.2 | 115 | 56.1 | 52.8 | 33% | 26.7% | 
CCC1=Cc2cc(OC)ccc2OC12C=Cc1cc(OC)ccc1O2 (stereo unspecified) | 14.7% | -9.52% (active) | 24.5% | 20.8 | 28.7 | 31.6 | 16.8% | 4.11% (active) | -5.73% (active) | 56.6% | 46.2 | 34.8 | 53 | 100 | 45 |  | 10.9% | 11% | 3.41% (active)
Cc1cc(C)c(N2C(=O)CC(Nc3ccc(Cl)cc3Cl)C2=O)c(C)c1 (stereo unspecified) | 102% | 107% | 93% | 98.5 | 104 | 94.8 | 103% | 91.4% | 96% | 102% | 102 | 98.2 | 85.9 | 109 | 103 | 87.6 | 105% | 103% | 
CCOC(=O)c1c(Nc2ccccc2)nn2c(-c3ccc(Cl)cc3)ccnc12 | 77.8% | 83.7% | 88% | 72.1 | 81.5 | 80.5 | 80.2% | 82.8% | 64.5% | 87.2% | 88.9 | 83.9 | 64.8 | 98.1 | 47.2 | 56.1 | 16.2% | 86% | 
c1ccc(C(c2nc3ncncc3[nH]2)N2CSc3nc4ncncc4n3C2)cc1 (stereo unspecified) | 80.4% | 42.7% | 45% | 96.9 | 92.1 | 78.2 | 85.1% | 27.5% | 13.2% | 98.4% | 94.4 | 87.5 | 70.9 | 48.9 | 81.9 | 41 | 32.1% | 23.8% | 
COc1cc(-c2nc(SCCC(C)C)nc(NNC(=O)c3ccncc3)c2C#N)cc(OC)c1OC | 78.1% | 42.9% | 27.1% | 66 | 79.7 | 78.6 | 84.4% | 38.1% | 53.4% | 85.8% | 54.7 | 60.4 | 19.3 | 52.8 | 23 | 37.8 | 95.8% | 68.7% | 
COC(=O)/C=C/c1c(C2(C)NC(=O)c3ccccc3N2)c(=O)oc2ccc(Cl)cc12 (stereo unspecified) | 91.4% | 96% | 74% | 90.7 | 88 | 89.2 | 91.4% | 75.4% | 97% | 97.6% |  | 87.9 | 67.8 | 108 | 87.4 | 78.2 | 101% | 101% | 59.3%
CN1CCN(c2nc(-c3csc(-c4ccccc4)n3)cc3ccccc23)CC1 | -48.6% (active) | -52% (active) | 70.5% | 66.1 | 36.7 | 28.9 | 58.7% | -38.4% (active) | -80.7% (active) | -25.2% (active) | 63.5 | 50.2 | 43.6 | 73.3 | 16.1 | 21.2 | 14.2% | 4.08% (active) | 
N#Cc1c(Nc2ccccc2)nn2c(-c3ccc([N+](=O)[O-])cc3)ccnc12 | 99.3% | 103% | 102% | 100 | 99.8 | 103 | 88.6% | 93.3% | 93.7% | 100% | 99.5 | 104 | 84 | 98 | 102 | 91.9 | 104% | 105% | 
CCOC(=O)c1c(Nc2ccccc2)nn2c(-c3ccc(OC)cc3)ccnc12 | 48.6% | 74.9% | 82.7% | 109 | 89.2 | 99.2 | 71.3% | 95.1% | 80.3% | 89.9% | 99.6 | 93.5 | 85.7 | 100 | 83.8 | 78 | 74.1% | 82.5% | 
CNC(=O)c1cc(Oc2ccc3nc(NC(=O)c4ccc(N5CCOCC5)c(C(F)(F)F)c4)sc3c2)ccn1 | 51.5% | 48.5% | 96.2% | 86.6 | 65.6 | 59 | 28.8% | 47.7% | 76.3% | 86.1% | 78.7 | 90.4 | 54.7 | 127 | 91.5 | 87.2 | 75.6% | 75.8% | 
